Test results taken from PubChem BioAssay.
“And” between values parts separate entries of the source, which are not always exact repeats. Equal values may be shown once. The source made the active and inactive calls.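 The calls were made as follows, unless noted: active = compounds whose cell count with miR-34 switched on is under 0.7 times the count with it off; inactive = the rest.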

Experiments:
[1] = compounds altering viability of human ES cells (AID 493140; call rule not given here;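 also: cells exposed to compounds for four days before counting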); conditions: human embryonic stem cell survival screen; stronger effect = higher value
[2] = P. berghei load reduction in hepatocytes – cell-based, HepG2, luciferase luminescence, HepG2 viability, primary screen (AID 624349; in the data active = parasite load remaining mostly below about 12%, no sharp cut-off; inactive = mostly above about 10%;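 also: 100% = mean of DMSO negative control wells on the same plate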); conditions: P. berghei liver stage in HepG2, luciferase luminescence, concentration not given here; parasite load remaining: stronger effect = lower value; viability: measured here: HepG2 viability without parasites
[3] = Wnt pathway potentiators raising nuclear beta-catenin – imaging, WNT3A-conditioned medium, mouse C2C12, NPC library, primary screen (AID 1117326; in the data active = nuclear beta-catenin stimulation mostly above about 4.2%, no sharp cut-off; inactive = mostly below about 10%); conditions: stronger effect = higher value
[4] = stimulators of insulin release from INS-1E, primary screen, cell-based, 5 mM glucose, NPC library (AID 1117329;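 active = compound raises insulin release from rat beta cells at 5 mM glucose, no numeric limit stated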); conditions: rat INS-1E insulin secretion, at 10 µM, stronger effect = higher value
[5] = growth inhibition of GSK3B-pretreated HCT116 cells – cell-based, CellTiter-Glo, 0.2 to 20 µM (AID 1117336;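 active = compounds lowering colon cancer cell viability after pretreatment blocking the GSK3B kinase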); conditions: HCT116 viability after GSK3B inhibitor, at 20 µM, stronger effect = higher value
[6] = inhibition of endothelial tube formation, primary screen, imaging, VEGF stimulated, CD31 staining, tube area, NPC library (AID 1117340;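 active = compound that reduces growth-factor-driven endothelial tube area in a mixed cell culture, no cutoff stated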); conditions: VEGF-stimulated ADSC/ECFC co-culture, at 10 µM, stronger effect = higher value
[7] = GLP1 release stimulators, primary, NCI-H716, NPC library (AID 1117341;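 active = compound raises GLP1 secretion from the human gut endocrine cells, with no numeric limit stated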); conditions: NCI-H716 cells, at 10 µM, stronger effect = higher value
[8] = HCT116 colon cancer cell growth inhibition, primary screen, CellTiter-Glo luminescence, NPC library (AID 1117342;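 active = compounds that lower survival of HCT116 colon cancer cells in the luminescence readout, no numeric limit stated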); conditions: at 20 µM (top of the series)
[9] = reduced SW480 viability measured with CellTiter-Glo, NPC library, primary (AID 1117343;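 active = compounds that lower viability of the colon cancer cells in the luminescence readout, with no numeric limit stated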); conditions: CellTiter-Glo luminescence; at 20 µM (top of the series) unless noted
[10] = NPC library primary testing for decreased DLD-1 cell viability via CellTiter-Glo (AID 1117346;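 active = compounds that lower survival of DLD-1 colon cancer cells in the luminescence readout, no cutoff given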); conditions: DLD-1 viability, CellTiter-Glo luminescence; at 20 µM (top of the series)
[11] = EMT-state selective cytotoxicity in co-culture – imaging, PC-3E GFP, TEM4-18 mCherry, primary screen (AID 1345086;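 active = compounds killing one labelled cell type while sparing the other, by normalised counts and ratio limits, not self-fluorescent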;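 as to all read-outs here: cells exposed to compound for 72 h before imaging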;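 as to red/green cell ratio (normalised): normalised mesenchymal count divided by normalised epithelial count so high means epithelial killing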); conditions: PC-3E GFP / TEM4-18 mCherry co-culture, imaging cell counts, at 1 µM; for red/green cell ratio (normalised): actives lie on both sides, counts scaled to control wells, 1 = unselective
[12] = viability loss with induced miR-34 in A549 – imaging, A549 dox-inducible miR-34, nuclei and caspase counts, primary screen (AID 1347080); conditions: A549 miR-34 inducible, Hoechst nuclei count, 48 h
[13] = MELAS cybrid and Rieske KO viability enhancers – cell-based, MELAS cybrids, Rieske KO mouse fibroblasts, CellTiter-Glo, primary screen (AID 1508586;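 active = mean z-score across replicates of 1.96 or higher in either the MELAS or the Rieske mutant cell line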;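 also: z relative to plate mean and SD of compound and empty wells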); conditions: low glucose
[14] = molecular target: NAD(+) hydrolase SARM1 (Homo sapiens) (UniProt Q6SZW1); experiment: blocking NAD cleavage by SARM1 SAM-TIR – cell lysate, NAD-Glo luminescence (AID 1508614;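 active = compound whose remaining NAD level is above about 45 nM, limit read from the data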;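 also: higher remaining NAD means stronger inhibition of SARM1 NADase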); conditions: SAM-TIR HEK293T lysate NADase, at 1 µM, stronger effect = higher value
NAD(+) hydrolase SARM1 (Homo sapiens), sequence (Q6SZW1 whole entry, looked up): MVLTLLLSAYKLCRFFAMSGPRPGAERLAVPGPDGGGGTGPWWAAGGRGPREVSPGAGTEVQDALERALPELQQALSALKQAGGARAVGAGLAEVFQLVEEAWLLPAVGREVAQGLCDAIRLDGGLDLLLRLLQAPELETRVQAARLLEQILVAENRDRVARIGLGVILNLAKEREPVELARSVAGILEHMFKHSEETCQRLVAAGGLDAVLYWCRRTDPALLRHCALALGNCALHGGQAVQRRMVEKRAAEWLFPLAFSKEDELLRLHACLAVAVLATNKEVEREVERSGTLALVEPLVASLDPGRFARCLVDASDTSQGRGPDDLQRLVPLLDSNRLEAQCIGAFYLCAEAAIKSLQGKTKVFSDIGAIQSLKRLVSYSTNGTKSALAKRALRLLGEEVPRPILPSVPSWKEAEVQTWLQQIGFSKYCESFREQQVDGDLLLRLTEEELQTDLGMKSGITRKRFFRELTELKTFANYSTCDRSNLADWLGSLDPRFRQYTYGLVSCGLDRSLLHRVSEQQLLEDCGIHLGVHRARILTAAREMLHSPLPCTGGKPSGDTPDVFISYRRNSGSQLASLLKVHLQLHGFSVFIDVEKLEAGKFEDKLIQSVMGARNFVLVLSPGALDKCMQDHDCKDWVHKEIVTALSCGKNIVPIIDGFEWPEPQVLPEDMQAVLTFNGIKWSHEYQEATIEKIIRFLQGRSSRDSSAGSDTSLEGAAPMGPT

[15] = growth inhibition, single agent or in combination, cell-based, chromothripsis tumors, cisplatin or BGB combos (AID 1671449; in the data active = inhibition above about 80%;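 also: cells exposed for 96 hours; 0% = vehicle DMSO and 100% = killing by high DMSO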); conditions: LFS_MB_P medulloblastoma cells
[16] = growth inhibition, single agent and combos, cell-based, chromothripsis tumors, cisplatin or BGB combos (AID 1671450; in the data active = inhibition above about 80%;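 also: cells exposed to compound for four days; 0% = vehicle DMSO and 100% = cell killing by high DMSO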); conditions: HDN33 neuroblastoma cells, stronger effect = higher value
[17] = growth inhibition, single agents and combos, ICB984, cell-based, cisplatin or BGB combos, synergistic combos for chromothripsis tumors (AID 1671451; call rule not given here;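 also: cells exposed for 96 hours before readout; 0% = vehicle DMSO and 100% = killing by high DMSO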); conditions: ICB984 medulloblastoma cells, drug combinations, stronger effect = higher value
[18] = growth inhibition, single agents and combos, HTB85, cell-based, BGB or cisplatin IC20 combos, synergistic combos for chromothripsis tumors (AID 1671453; in the data active = inhibition above about 80%;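 also: cells exposed for 96 hours before readout; 0% = vehicle DMSO and 100% = high DMSO killing control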); conditions: HTB85 osteosarcoma cells, drug combinations, stronger effect = higher value
[19] = growth inhibition, MDA-MB-436, cell-based, BGB or cisplatin combos, synergistic combos for chromothripsis tumors (AID 1671458; call rule not given here;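 also: cells exposed for 96 hours; 0% = vehicle DMSO and 100% = killing by high DMSO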); conditions: MDA-MB-436 breast carcinoma growth inhibition, drug combinations, stronger effect = higher value
[20] = measured here: epithelial PC-3E GFP cell survival
[21] = measured here: mesenchymal TEM4-18 mCherry cell survival
[22] = stronger effect = lower value, cell number ratio, induced over uninduced
[23] = measured here: relative caspase fold change +Dox/-Dox
[24] = measured here: total cells with miR-34 induction, stronger effect = lower value
[25] = measured here: total cells without miR-34 induction
[26] = MELAS cybrid survival, CellTiter-Glo 48 h, stronger effect = higher value
[27] = Rieske KO mouse fibroblast survival, CellTiter-Glo 72 h

SMILES: CC(=O)Oc1cc(C(C)C)c(OCCN(C)C)cc1C
- survival [1]: 24.8 (inactive)
- parasite load remaining [2]: 26.2% (inactive) and 99.2% (inactive)
- viability [2]: 48.6% and 93%
- nuclear beta-catenin stimulation ([3]; at 10 µM): -2.5% (inactive)
- nuclear beta-catenin stimulation ([3]; stimulation, at 2 µM): -1%
- insulin secretion stimulation [4]: 5.5% (inactive)
- viability decrease [5]: 19.7% (inactive)
- tube area decrease [6]: -2.1% (inactive)
- GLP1 secretion stimulation [7]: 2.8% (inactive)
- inhibition of viability [8]: 2.17% (inactive)
- viability decrease (inhibition) [9]: 20.7% (inactive)
- viability decrease (inhibition) [10]: -14.3% (inactive)
- red/green cell ratio (normalised) [11]: 1.11 (inactive)
- normalised cell number [11, 20]: 0.81
- normalised cell number [11, 21]: 0.9
- fold change [12, 22]: 1.09 (inactive) and 0.875 (inactive)
- fold change [12, 23]: 0.909 and 1.24
- cell count [12, 24]: 11300 and 8650
- cell count [12, 25]: 10400 and 9890
- z-score [13, 26]: 0.238 (inactive)
- z-score [13, 27]: -0.428
- remaining NAD [14]: 10 nM (inactive)

SMILES: COc1ccc2[nH]c(S(=O)Cc3ncc(C)c(OC)c3C)nc2n1 (configuration not stated)
- parasite load remaining [2]: 0.57% (active)
- viability [2]: 93%
- nuclear beta-catenin stimulation ([3]; at 10 µM): 5.2% (inactive)
- nuclear beta-catenin stimulation ([3]; stimulation, at 2 µM): -0.9%
- insulin secretion stimulation [4]: 4.2% (inactive)
- viability decrease [5]: 16.5% (inactive)
- tube area decrease [6]: 14.1% (inactive)
- GLP1 secretion stimulation [7]: 4.6% (inactive)
- inhibition of viability [8]: 4.9% (inactive)
- viability decrease (inhibition) [9]: -1.6% (inactive)
- viability decrease (inhibition) [10]: 4.3% (inactive)
- red/green cell ratio (normalised) [11]: 1.06 (inactive)
- normalised cell number [11, 20]: 1.01
- normalised cell number [11, 21]: 1.07
- fold change [12, 22]: 0.835 (inactive)
- fold change [12, 23]: 1.32
- cell count [12, 24]: 8340
- cell count [12, 25]: 9990
- z-score [13, 26]: 1.95 (inactive) and 1.02
- z-score [13, 27]: 0.213 and 2.3
- remaining NAD [14]: 77 nM (active)

SMILES: CNC1CCCN(c2c(F)cc3c(=O)c(C(=O)O)cn(C4CC4)c3c2OC)C1 (configuration not stated)
- nuclear beta-catenin stimulation ([3]; at 10 µM): -0.1% (inactive)
- nuclear beta-catenin stimulation ([3]; stimulation, at 2 µM): 0%
- insulin secretion stimulation [4]: 5.75% (inactive)
- viability decrease [5]: 42.9% (inactive)
- tube area decrease [6]: -9% (inactive)
- GLP1 secretion stimulation [7]: 1.4% (inactive)
- inhibition of viability [8]: 10.1% (inactive)
- viability decrease (inhibition) [9]: 6% (inactive)
- viability decrease (inhibition) [10]: -25.9% (inactive)
- red/green cell ratio (normalised) [11]: 1.13 (inactive)
- normalised cell number [11, 20]: 1.05
- normalised cell number [11, 21]: 1.18
- fold change [12, 22]: 0.938 (inactive)
- fold change [12, 23]: 0.74
- cell count [12, 24]: 8330
- cell count [12, 25]: 8880
- z-score [13, 26]: -0.145 (inactive)
- z-score [13, 27]: 0.59
- inhibition ([15]; at 0.5 µM, stronger effect = higher value): 6.49% (inactive)
- inhibition ([15]; measured here: combination with BGB IC20, at 0.005 µM): -28.5%
- inhibition ([15]; measured here: combination with BGB IC40, at 0.005 µM): -37.4%
- inhibition ([15]; measured here: combination with BGB IC40, at 0.05 µM): -26.1%
- inhibition ([15]; measured here: combination with cisplatin, at 0.5 µM, stronger effect = higher value): 1.25%
- inhibition ([15]; measured here: combination with cisplatin, at 5 µM, stronger effect = higher value): -35.3%
- inhibition ([16]; BGB combo, at 5 µM): -29.7%
- inhibition ([16]; at 0.5 µM): -41% (inactive)
- inhibition ([16]; cisplatin combo, at 5 µM): -60.5%
- inhibition ([16]; measured here: with BGB IC20 combination, at 0.5 µM): -39.7%
- inhibition ([16]; measured here: with cisplatin IC20 combination, at 0.5 µM): -37.4%
- inhibition ([16]; single agent, at 5 µM): -52%
- inhibition ([17]; BGB IC20 combo, at 0.005 µM): -26.8%
- inhibition ([17]; BGB IC40 combo, at 0.005 µM): -20.1%
- inhibition ([17]; BGB IC40 combo, at 0.05 µM): -26.3%
- inhibition ([17]; at 0.5 µM): -21.9% (inactive)
- inhibition ([17]; cisplatin combo, at 0.05 µM): -26.3%
- inhibition ([17]; cisplatin combo, at 0.5 µM): -35.1%
- inhibition ([17]; cisplatin combo, at 5 µM): -31.2%
- inhibition ([17]; measured here: 5 uM single agent, at 5 µM): -13.6%
- inhibition ([18]; at 0.5 µM): -23.2% (inactive)
- inhibition ([18]; measured here: with BGB IC20, at 0.5 µM): -35.9%
- inhibition ([18]; measured here: with BGB IC20, at 5 µM): -27.5%
- inhibition ([18]; measured here: with cisplatin IC20, at 0.5 µM): -20.5%
- inhibition ([18]; measured here: with cisplatin IC20, at 5 µM): -18.5%
- inhibition ([18]; single agent, at 5 µM): -28.7%
- inhibition ([19]; at 0.5 µM): -22.5% (inactive)
- inhibition ([19]; measured here: BGB combination, at 0.5 µM): -19.9%
- inhibition ([19]; measured here: BGB combination, at 5 µM): -19.5%
- inhibition ([19]; measured here: cisplatin combination, at 0.5 µM): -36.1%
- inhibition ([19]; measured here: cisplatin combination, at 5 µM): -11.6%
